# From PubChem BioAssay
# Tau ThT inhib: tau fibrillization inhibition (ThT binding). recombinant tau K18 P301L, heparin-induced fibrillization, ThT fluorescence. 2.1% of 270,000 active. P10636. Potency, µM (doses to about 57.4 µM), for the others: at the top dose activity, negative = inhibition, usual class: inhibitors. AID 1460; further: nearly all actives have a fitted effect of over 55% in size
# Target sequence (P10636 561-689 P618L limits assumed): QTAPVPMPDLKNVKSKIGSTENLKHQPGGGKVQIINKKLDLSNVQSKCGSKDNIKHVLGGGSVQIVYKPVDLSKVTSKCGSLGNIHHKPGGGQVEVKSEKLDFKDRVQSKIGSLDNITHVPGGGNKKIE
#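 Fibril formation assay: tau K18 P301L at 15 uM with trace Alexa 594 label, heparin inducer 20 uM, pH 7 sodium acetate buffer, 37 C for 6 hr; endpoint ThT signal.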
# TexasRed fluor: alters Texas Red total fluorescence, flagging assay interference | TRb/SRC2 Texas Red total fluorescence interference | 0.29% of 280,000 active | AID 1479 | Potency, µM (top dose mostly 106 µM), for inactives: at the top dose fluorescence change, negative = quenching; active means well fitted curve in either direction with a large enough effect; inconclusive means small, poorly fitted or top-dose-only effect
#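 Flags fluorescent or light-absorbing compounds by total fluorescence, S + 2P, at 555 nm excitation and 632 nm emission. Mixture: 20 nM Texas Red SRC2 peptide, 0.6 uM human TRb LBD, 1 uM T3, 5% DMSO; compound exposure 5 h at ambient temperature.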
# Tau FP inhib: tau fibrillization inhibition (FP). Potency, µM (highest dose often 57.7 µM), for inactives: top-dose activity, negative = inhibition, most hits filed as inhibitors. K18 P301L tau heparin fibrillization, Alexa594 FP, 6 h. 0.39% of 280,000 active; further: nearly all actives have a fitted effect of over 55% in size
#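 Compound effects on tau fibrillization are measured by Alexa 594 fluorescence polarization (ex 555, em 632 nm). K18 P301L tau is used at 15 uM with 0.24 uM labeled tracer, and 20 uM heparin induces aggregation over 6 hr at 37 C.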
# Tau fluor cs: counter-screen for tau fibril formation inhibitors; tau K18 P301L Alexa594 fluorescence, heparin fibrillization; Potency, µM (titrated, usually from 57.7 µM), for inactives: top-dose activity change, negative = decrease; 0.93% of 280,000 active; AID 1463; further: nearly all actives have a fitted effect of over 55% in size
#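 Human tau K18 P301L (15 uM unlabeled, 0.24 uM Alexa 594-labeled) in 100 mM sodium acetate pH 7 with 20 uM heparin, 6 hr at 37 C. ThT 30 uM added, 1 hr ambient; Alexa 594 FP and total fluorescence read at 555/632 nm.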
# TRb-SRC2 inh: disrupts binding of human TR beta to SRC2 | TRbeta-SRC2 peptide binding, fluorescence polarization; receptor liganded with 1 µM T3 | P10828 | AID 1469 | Potency, µM (top dose mostly 106 µM), inactives show at the highest dose activity change, negative = inhibition, hits mostly inhibitors | 0.065% of 280,000 active;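 further: plate controls were bound peptide for no effect and peptide without receptor for full effect; nearly all actives have a fitted effect of over 50% in size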
# Target sequence (P10828 whole entry, looked up): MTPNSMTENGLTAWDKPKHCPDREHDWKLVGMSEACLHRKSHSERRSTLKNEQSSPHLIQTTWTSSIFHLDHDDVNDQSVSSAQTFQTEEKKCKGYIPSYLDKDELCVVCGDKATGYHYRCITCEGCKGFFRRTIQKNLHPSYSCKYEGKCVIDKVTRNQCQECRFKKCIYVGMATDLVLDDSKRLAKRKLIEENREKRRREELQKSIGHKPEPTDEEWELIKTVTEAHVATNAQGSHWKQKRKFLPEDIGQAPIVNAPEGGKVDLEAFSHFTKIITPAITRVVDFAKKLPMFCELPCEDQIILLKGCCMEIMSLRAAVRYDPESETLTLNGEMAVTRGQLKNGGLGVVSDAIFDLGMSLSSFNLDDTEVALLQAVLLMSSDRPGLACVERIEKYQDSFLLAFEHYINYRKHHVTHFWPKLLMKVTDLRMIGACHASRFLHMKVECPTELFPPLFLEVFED
#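 Human TRb LBD (0.6 uM) plus Texas Red-labeled SRC2 peptide (20 nM), 1uM T3, 5% DMSO, 5 hr at ambient temperature. Decreased polarization (555/632 nm) flags inhibition; data normalized to free and bound peptide controls.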
# * marks the source's active call; other numbers are inactive results; ? = inconclusive; . = no result given; ! = repeats disagree; [ ] = another dose, or the depositor's remark. Most compounds without a hit are left out; they make up all but 3% or so of the library. Unless noted, the call rests on the fitted dose curve; in most records, active means well fitted curve in the direction sought with a large enough effect; inconclusive means small, poorly fitted or top-dose-only effect, or another doubt; inactive means no such curve, though single readings can be large; an effect the other way counts as inactive or inconclusive. Unless noted, on the % scale 0 is the no-effect control and ±100 the full control effect; potency means the concentration at half of the fitted maximal effect.
SMILES,Tau ThT inhib,TexasRed fluor,Tau FP inhib,Tau fluor cs,TRb-SRC2 inh
COC(=O)C1=Nc2ccccc2/C1=C\c1c(O)n(C)c(=O)n(C)c1=O,?,-0.6%,-1.5%,-10.7%,5.5%
CCOc1ccc(N2C(=O)NC(=O)/C(=C\c3cc(OC)c(OC)cc3[N+](=O)[O-])C2=O)cc1,14.1µM*,-2.1%,?,-23.5%,0.5%
Cc1ccc(N2C(=O)NC(=O)/C(=C/c3cnc(-c4ccccc4)nc3)C2=O)cc1C,15.8µM*,4.2%,?,-23.0%,-4.6%
CCOP(=S)(OCC)Oc1cnc2ccccc2n1,.,1.8%[201 µM],.,.,4.3%[201 µM]
CCn1c(O)c(N=Nc2ccc(S(=O)(=O)N3CCOCC3)cc2)c(=O)n(CC)c1=S,8.91µM*,-2.2%,-11.7%,-27.6%,0.6%
O=C(O)c1cc(O)c(O)c(O)c1,1.26µM*,-1.9%,2µM*,3.98µM*[quencher],5.8%
O=C1C=CC(=O)c2c(O)cccc21,11.2µM*,8.91µM*[quencher],?,7.08µM*[quencher],?
O=C1NC(=O)N(c2ccc3c(c2)OCO3)C(=O)/C1=C\c1ccc(-c2ccccc2C(=O)O)o1,?,-0.3%,-2.1%,-16.1%,-2.9%
C=CCN1C(=O)NC(=O)/C(=C/c2cc3c4c(c2)CCCN4CCC3)C1=O,17.8µM*,-1.0%,?,-29.0%,0.4%
Brc1ccc2[nH]cc(/C=N/N3CCCCC3)c2c1,?,3.6%,16.1%,11.2µM*[quencher],5.4%
O=[N+]([O-])Nc1nccn1Cc1ccc(Cl)nc1,.,-0.8%[201 µM],.,.,-2.2%[201 µM]
CCOc1ccc2nc(N=Nc3c(O)[nH]c(=S)[nH]c3=O)sc2c1,2.24µM*,-7.1%,-1.1%,?,-2.0%
C=CC(=O)OCCCCCC(C)C,.,-1.2%[201 µM],.,.,-2.1%[201 µM]
CCOP(=O)(NC(C)C)Oc1ccc(S(C)(=O)=O)c(C)c1 (configuration not stated),.,-2.7%[201 µM],.,.,-1.2%[201 µM]
Oc1ccccc1O,?,-2.0%,?,?,5.3%
C/C(=N\NC(=O)c1ccccc1)c1c(O)n(Cc2ccccc2)c(=O)[nH]c1=O,.,-1.5%,0.3%,?,8.2%
Cc1cc(Br)ccc1N1C(=O)CC(=O)NC1=O,12.6µM*,-1.1%,?,-8.1%,3.6%
C=CCn1c(O)c(C(C)=Nc2ccc(N(C)C)cc2)c(=O)[nH]c1=O,17.8µM*,0.1%,-3.3%,?,-7.7%
N#CCNC(=O)c1cnccc1C(F)(F)F,.,-2.4%[201 µM],.,.,-2.6%[201 µM]
O=C1NC(=S)NC(=O)C1=Cc1cccn1-c1ccc(O)cc1,25.1µM*,-3.7%,-6.8%,?,-7.3%
O=c1c2ccccc2nc(-c2cccs2)n1-c1ccccc1,-10.1%,0.5%,-3.1%,-6.4%,-9.1%
Cc1cccc(-n2c(/C=C/c3c[nH]c4ccccc34)nc3ccccc3c2=O)c1,?,2.3%,0.7%,3.98µM*[quencher],6.9%
CC[C@H]1CCCC(O[C@H]2CC[C@H](N(C)C)[C@@H](C)O2)[C@@H](C)C(=O)C2=C[C@@H]3[C@@H](C=C[C@@H]4C[C@@H](O[C@@H]5O[C@@H](C)[C@H](OC)[C@@H](OC)[C@H]5OC)C[C@@H]34)[C@@H]2CC(=O)O1 (some centres not stated),.,-0.8%[201 µM],.,.,0.5%[201 µM]
c1ccc2c(c1)Nc1ccccc1S2,?,-6.8%[201 µM],7.2%,15.8µM*[quencher],5.9%[201 µM]
O=[N+]([O-])c1ccc(Oc2ccc(C(F)(F)F)cc2[N+](=O)[O-])cc1,.,0.5%[201 µM],.,.,-0.8%[201 µM]
SMILES,Tau ThT inhib,TexasRed fluor,Tau FP inhib,Tau fluor cs,TRb-SRC2 inh
CCOC(=O)c1c(NC(=O)c2c(N)n(CCCOC)c3nc4ccccc4nc23)sc2c1CCCC2,?,0.6%,11.5%,?,5.4%
Cc1ccc(/C=C2\C(=O)NC(=S)N(c3ccccc3F)C2=O)s1,17.8µM*,-3.1%,1.2%,?,1.5%
c1ccc2oc(N3CCNCC3)nc2c1,-9.0%,1.2%,1.4%,1.3%,-17.0%
CCN1C(=O)C(=C/C=C/c2ccco2)C(=O)N(CC)C1=S,15.8µM*,28.2µM*[fluorescent],?,-13.4%,?
CCOP(=O)(O)C(N)=O,.,-26.3%[201 µM],.,.,-8.7%[201 µM]
CC1CCCN(c2ccc(C(=O)N3CCC4(CC3)OCCO4)cc2[N+](=O)[O-])C1 (configuration not stated),-11.9%,-0.5%,-1.6%,2.8%,2.2%
O=C(Nc1ccc(Br)cc1)c1ccc(F)c(S(=O)(=O)N2CCCc3ccccc32)c1,-1.1%,-1.1%,15.8µM*,7.08µM*[quencher],-7.0%
Clc1cccc(N2CCNCC2)c1,-4.8%,28.2µM*![fluorescent],1.1%,-0.8%,8.91µM*!
COCC(=O)N(c1c(C)cccc1C)N1CCOC1=O,.,1.7%[201 µM],.,.,5.8%[201 µM]
O=C1NC(=O)N(c2ccccc2)C(=O)/C1=C/c1ccoc1,?,8.4%,-9.3%,-5.5%,-11.3%
CC(C)C[C@H]1C(=O)N2CCCC2[C@]2(O)O[C@](NC(=O)[C@@H]3C=C4c5cccc6[nH]cc(c56)CC4N(C)C3)(C(C)C)C(=O)N12 (some centres not stated),12.6µM*,28.3%,?,?,-9.0%
CCOP(=S)(Oc1cnc(C(C)(C)C)nc1)OC(C)C (configuration not stated),.,-0.8%[201 µM],.,.,-1.8%[201 µM]
